Mito fusion act – qHTS Assay for Small Molecule Inhibitors of Mitochondrial Division or Activators of Mitochondrial Fusion. S. cerevisiae fusion-defective mutant growth rescue, CellTiterGlo 48 h. Potency, µM (doses to about 46.1 µM), for inactives: at the top dose growth rescue (activation), hits mostly activators. 0.23% of 320,000 active. AID 485298, 2010; active = well fitted activation curve with a large enough effect; inconclusive = small, poorly fitted or top-dose-only effect; inactive = no such curve, though single readings can be large or run the other way; also: potency is read from the fitted curve at half-maximal effect; % of control where 0% means no effect; nearly all actives have a fitted effect of over 45% in size
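Compounds are tested for their ability to restore growth of mitochondrial fusion-defective yeast strains at non-permissive 37C in YPEG medium over 48 hours. Viability is quantified by luciferase luminescence.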
uPA generation – qHTS for Inhibitors of Cell Surface uPA Generation | cell surface uPA generation assay, qHTS | Potency, µM (highest dose often 38.3 µM), for inactives: at the top dose activity change, negative = inhibition, hits mostly inhibitors | 0.31% of 330,000 active; active = well fitted inhibition curve with a large enough effect; inconclusive = small, poorly fitted or top-dose-only effect; inactive = no such curve, though single readings can be large or run the other way; tested in mouse RAW 264.7 cells; also: potency is read from the fitted curve at half-maximal effect; % is scaled to controls: 0 for no effect and ±100 for the full control effect; nearly all actives have a fitted effect of over 55% in size
Six1-Eya2 inh – qHTS Assay for Inhibitors of the Six1/Eya2 Interaction | AlphaScreen GST-Six1/His-Eya2 binding, biochemical; stronger effect = lower value | Homeobox protein SIX1 (Homo sapiens) + Protein phosphatase EYA2 (Homo sapiens), … | activity change, % (no concentration beside the values) | 0.56% of 360,000 active; also: % is scaled to controls: 0 for no effect and ±100 for the full control effect
Target sequence (O00167 whole entry, looked up): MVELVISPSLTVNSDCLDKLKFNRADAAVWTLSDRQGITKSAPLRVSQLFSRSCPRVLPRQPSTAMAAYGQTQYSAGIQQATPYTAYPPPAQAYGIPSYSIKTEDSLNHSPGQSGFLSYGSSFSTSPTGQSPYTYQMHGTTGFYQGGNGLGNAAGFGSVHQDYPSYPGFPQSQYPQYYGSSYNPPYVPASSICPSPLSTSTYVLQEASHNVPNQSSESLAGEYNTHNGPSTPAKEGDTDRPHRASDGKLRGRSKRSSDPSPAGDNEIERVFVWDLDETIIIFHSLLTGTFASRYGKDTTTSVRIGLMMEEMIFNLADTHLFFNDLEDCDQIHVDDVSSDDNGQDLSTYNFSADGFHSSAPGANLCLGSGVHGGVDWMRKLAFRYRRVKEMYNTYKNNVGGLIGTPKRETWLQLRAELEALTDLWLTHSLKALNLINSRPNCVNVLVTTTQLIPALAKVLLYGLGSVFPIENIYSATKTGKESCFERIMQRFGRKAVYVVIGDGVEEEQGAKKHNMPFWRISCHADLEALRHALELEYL
Target sequence (Q15475 whole entry, looked up): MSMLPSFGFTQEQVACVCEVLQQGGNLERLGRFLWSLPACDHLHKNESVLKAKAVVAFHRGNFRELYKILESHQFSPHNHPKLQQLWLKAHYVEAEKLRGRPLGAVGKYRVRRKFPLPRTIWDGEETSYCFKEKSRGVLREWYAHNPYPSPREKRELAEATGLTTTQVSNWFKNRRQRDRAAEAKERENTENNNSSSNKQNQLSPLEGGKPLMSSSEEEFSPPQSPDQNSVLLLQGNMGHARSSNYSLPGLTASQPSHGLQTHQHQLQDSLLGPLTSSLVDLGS
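AlphaScreen luminescence read after one hour at 37 °C in darkness. Pin-transferred compounds met GST-Six1 and His-Eya2 protein (5X stock 250 nM/500 nM) plus glutathione donor and Ni-chelate acceptor beads (5X, 50 ug/mL).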
CtBP-E1A inh – qHTS Assay for Inhibitors of the CtBP/E1A Interaction | CtBP / adenovirus E1A interaction (AlphaScreen) | AlphaScreen GST-E1A/His-CtBP binding, 1536-well; stronger effect = lower value | activity change, % (concentration not given with the values) | 0.49% of 340,000 active; also: % is scaled to controls: 0 for no effect and ±100 for the full control effect
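Steps: dispense buffer (Tris pH 8.0, NaCl 300 mM, TCEP 1 mM, BSA, Tween 20); add 5X protein mix (GST-E1A, His-CtBP, 125 nM each); pin 23 nL compound; 2 h at 37 °C, dark; add 5X beads (50 ug/mL); 1 h; read.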
MBNL1-CUG inh – qHTS Assay for Inhibitors of MBNL1-poly(CUG) RNA binding. Muscleblind-like protein 1 (Homo sapiens), Q9NR56. TR-FRET MBNL1-His/biotin-(CUG)12 binding, 665/545 ratio. Potency, µM (top dose mostly 57.5 µM), inactives show at the top dose activity change, negative = inhibition, usual class: inhibitors. 0.036% of 280,000 active. AID 2675, 2010; active = well fitted inhibition curve with a large enough effect in the signal ratio, with a control signal flat, not every such curve was filed as active; inconclusive = small, poorly fitted or top-dose-only effect, or effect the other way, or a change in a side signal; inactive = no such curve, though single readings can be large or run the other way; the % refers to the signal ratio; also: potency is read from the fitted curve at half-maximal effect; % is scaled to controls: 0 for no effect and ±100 for the full control effect
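TR-FRET between His-tagged MBNL1 and biotin-(CUG)12 RNA, detected with Tb anti-His antibody (0.055 ng/ul) and streptavidin-XL665 (5 nM), 60 min at room temperature. Compounds titrated 92 nM to 58 uM; 665/545 nm ratio normalized to buffer and complex controls.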
* = called active by the depositor; ? = inconclusive; . = no result shown. This is a sample that favours compounds with a hit; in the whole collection about 1.1% have one here. Rule as the data show it, unless noted: active = activity change below about -65%; inconclusive = mostly about -30% to -63%; inactive = weaker than that.

SMILES	Mito fusion act	uPA generation	Six1-Eya2 inh	CtBP-E1A inh	MBNL1-CUG inh
CCc1cc2c(=O)[nH]c(-c3ccccn3)nc2s1	-2%	-7%	-92*	3	?
COc1cc2[nH]c(=S)nc(NCc3ccc(C)cc3)c2cc1OC	-16%	-8%	-74*	.	13%
COc1cc(-c2nc3ccc(C)cn3c2NCc2ccccc2)ccc1SC1CCCCC1	11%	8.9µM*	-6	-2	.
CCS(=O)(=O)c1ccc(OC)c(N=Nc2ccc(O)c3ncccc23)c1	1%	-3%	-92*	-96*	?
COc1cc(NC(=O)C(C)C)ccc1NC(=O)c1cc2ccccc2o1	9%	14µM*	6	.	-7%
Cc1ccc(-n2nc3c(=O)n(C(C)C(=O)NCCCc4ccccc4)nc(C)c3c2C)cc1 (stereo not given)	-14%	-29%	-1	3	-6%
COc1ccc(OC)c(S(=O)(=O)NCCCn2ccnc2)c1	5%	4%	3	-16	1%
COc1cc(NC(=O)n2ncc3cc(Cl)ccc32)cc(OC)c1	3%	-14%	3	-16	13%
Cc1ccc(NC(=O)c2ccc3c(c2)OCCO3)nc1	6%	3.2µM*	0	5	.
N#Cc1ccccc1NC(=O)C(=O)NCCc1csc(-c2ccc(F)cc2)n1	-2%	.	.	.	.
Cc1csc2nc(O)c(C(=O)NC3CCCCC3C)c(=O)n12 (stereo not given)	8%	2%	3	1	.
Nc1nc(=S)c2[nH]cnc2[nH]1	4%	0.16µM*	-5	-5	.
CCOC(=O)c1ccc(N=c2sc(C(=O)OC)cc(=O)n2-c2ccc(C(=O)OCC)cc2)cc1	21%	?	-4	6	15%
CC(=O)NC(c1ccco1)c1cc(Cl)c2ccc(N(C)C)nc2c1O (stereo not given)	-7%	.	.	.	.
O=C(CNC(=O)C1COc2ccccc2O1)N/N=C\c1cccc(O)c1 (stereo not given)	-4%	-3%	5	1	.
CN(C)/N=C/C=C1\CCC/C(=C\c2ccc(F)c(F)c2)C1=O	-6%	-8%	5	21	0%
CCN(CC)c1ccc(/C=N/NC(=O)c2ccc3nc[nH]c3c2)c(O)c1	-3%	-9%	?	-75*	?
O=C(CSCc1cccc(Br)c1)N=Nc1c(O)[nH]c2ccccc12	-1%	4%	-11	-18	?
Cc1ccnc2c1ccc1cccnc12	16%	-13%	-81*	-92*	.
COc1cc2nc(Nc3ccc(C)c(Cl)c3)nc(N)c2cc1OC	-21%	-2%	-23	?	-7%
CCOc1ccc(NC(=O)c2c(NC(=O)CNCCN3CCOCC3)sc3c2CCC3)cc1	0%	-17%	?	-82*	4%
Cc1cc(N/N=C/c2ccc(O)cc2)nc(NS(=O)(=O)c2ccccc2)n1	-1%	-1%	-73*	?	-19%
Nc1nc2ccccc2cc1C(=O)NCCCCc1ccccc1	.	.	15	3	.
COc1cc2c(cc1OC)-c1cc(Nc3ccccc3)nc(=O)n1CC2	5%	-2%	-76*	1	-6%
N#C/C(=C\c1c[nH]c2ccccc12)C(=O)c1ccc(O)c(O)c1	0%	.	.	.	.
SMILES	Mito fusion act	uPA generation	Six1-Eya2 inh	CtBP-E1A inh	MBNL1-CUG inh
O=C(COC(=O)c1c(F)cccc1F)NC(=O)NCc1ccccc1	.	.	-17	-9	.
CC1(C(=O)Nc2ccc3c(c2)OCO3)Cc2c(-c3cccc(C(N)=O)c3)ccnc2O1 (stereo not given)	.	.	-3	-4	.
O=C(c1ccc2c(Cl)c3c(nc2c1)CCCC3)N1CCN(c2ccc(F)cc2)CC1	6%	?	0	0	0%
O=C(N/N=C/c1cc(Cl)cc([N+](=O)[O-])c1O)c1cccc(S(=O)(=O)N2CCOCC2)c1	7%	0%	-91*	-87*	.
CCOC(=O)N1CCN(C(=O)c2ccc(CS(=O)c3cccc(C)c3)o2)CC1 (stereo not given)	.	.	-3	-3	.
COC(=O)c1cn(NC(=O)c2cnccn2)c(=O)c2ccccc12	-15%	-2%	?	?	-19%
CC(=O)Nc1cccc(NC(=O)CSc2nn3c(=O)c(C)nnc3s2)c1	4%	-4%	-73*	-88*	-1%
OC(c1ccccn1)(c1ccccn1)c1ccccn1	12%	-15%	-85*	-2	?
CN1c2ccc([N+](=O)[O-])cc2N(C)C1(C)c1ccccc1 (stereo not given)	-2%	-9%	-76*	-80*	?
NC(=O)NC(CC(=O)NNC(=O)c1ccccn1)c1ccccc1Cl (stereo not given)	-4%	-43%	-65*	-79*	.
CC(C)N=c1scc(-c2cccs2)n1/N=C/c1ccc(O)c(O)c1O	18%	-19%	-76*	?	.
COc1ccc2[nH]c3c(C)c4ccncc4c(C)c3c2c1	8%	1.8µM*	?	?	?
COc1cccc(NC(=O)C2(C)CCN2C(=O)C2CCCCC2)c1 (stereo not given)	.	.	0	1	.
CCOC(=O)N1CCN(Cc2cc(Cl)c3cccnc3c2O)CC1	12%	-15%	-78*	-91*	?
O=c1cc(O)cc(/C=C/c2ccc(O)c(O)c2)o1	16µM*	.	.	.	?
COc1ccc(F)cc1S(=O)(=O)NCCc1c(C)[nH]c2c(Cl)cccc12	5%	.	.	.	.
O=C(N/N=C/C=C/c1ccco1)c1cnccn1	-1%	0%	-19	-10	?
Cc1ccccc1Nc1nc(N)nc(CSc2nc3ccccc3s2)n1	20µM*	-5%	-5	6	.
COC(=O)c1cc2c(-c3ccccc3)c(C)c3ccccn3c-2c1C(=O)OC	23%	-1%	-69*	?	54%
O=C(c1[nH]c(C(F)(F)F)nc1-c1ccccc1)N1CCN(C(=O)C2CCCO2)CC1 (stereo not given)	.	.	-12	-3	.
CCc1ccccc1NC(=O)CSc1nc2n[nH]c(C)c2c(=N)n1-c1cccc(OC)c1	-1%	.	?	-70*	-13%
Oc1c(C(c2ccc(Cl)cc2)N2CCCC2)cc(Cl)c2cccnc12 (stereo not given)	-1%	?	?	.	-5%
Cc1c(Cl)cccc1N=C1NC(=O)CS1	.	.	3	4	.
O=C(Nc1ccccc1C(F)(F)F)c1ncn[nH]1	12%	6%	-74*	-88*	-1%

High-throughput results deposited in PubChem BioAssay by National Center for Advancing Translational Sciences (NCATS).
